The panel holds about 83,000 compounds, 20% with a hit somewhere; the sample as a whole holds those more often.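 The endpoint reported here, percent growth, reads 100 for growth as untreated, 0 for no net growth and -100 for all cells dead.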 Calls of active or inactive are those of the source.
test system: HCT-15 colon; assay: NCI-60 one-dose screen, 48 h (100 = growth as untreated, 0 = no growth, -100 = all killed); conditions: 10 µM unless noted
Procedure: Growth inhibition of the HCT-15 human tumor cell line is measured as a screen for anti-cancer activity. Cells are grown in 96 well plates and exposed to the test compound for 48 hours. Compounds are tested at a single concentration, which is 10^-5 M for most compounds. The reported endpoint is percent growth (GI% or GIPRCNT), where numbers from 0 - 100% represent growth inhibition, and numbers from -100% - 0 represent cell death. For example, a value of 40 represents 60% growth inhibition. A value of 0 means no net growth occurred over the course of the experiment. A value of -40 indicates 40% of cells at the beginning of the experiment died by the end of the experiment. A value of -100 means all cells are dead at the end of the experiment.
NCI-60 Human Tumor Cell Lines Screen was performed using the standard one-dose NCI protocol, which is described in more detail at https://dtp.cancer.gov/discovery_development/nci-60/default.htm.
Compounds with GIPRCNT values below 10 were considered active. Activity score was based on GIPRCNT using the following formula: […]
Score is 0 for GIPRCNT values of 100 or above, 50 for GIPRCNT values of 0, and 100 for GIPRCNT values of -100.

SMILES	growth
COc1cnc2c(c1)C(=O)c1c-2n(CCCN2CCNCC2)c(=O)c2cc(F)ccc12	2.48% (active)
CC(C)CC1NC(=O)C(CCCN)NC(=O)C(C(C)C)NC(=O)C2CCCN2C(=O)C(Cc2ccccc2)NC(=O)C(CC(C)C)NC(=O)C(CCCN)NC(=O)C(C(C)C)NC(=O)C2CCCN2C(=O)C(Cc2ccccc2)NC1=O (stereo not given)	7.83% (active)
O=C1NCCc2c1noc2-c1ccccc1	106% (inactive)
COc1ccc(N2CCN(CC(=O)N3CCN(c4nnc(-c5ccc(Cl)cc5)c(-c5ccc(Cl)cc5)n4)CC3)CC2)cc1	45% (inactive)
O=C(N/N=C/c1cccc([N+](=O)[O-])c1)c1ccc(Br)o1	127% (inactive)
O=C(NCCNC(=O)Oc1cccc2ccccc12)Oc1cccc2ccccc12	99.6% (inactive)
C/C=C(/C(=C/C)c1ccc(O)cc1)c1ccc(O)cc1	31.7% (inactive)
CC[C@@H](c1ccc(O)c(O)c1)[C@@H](CC)c1ccc(O)c(O)c1	58.1% (inactive)
CCOC1Oc2ccccc2C(=O)/C1=N/c1nccs1 (stereo not given)	80% (inactive)
Cc1ccc(S(=O)(=O)NCCN2c3nc4ccccc4cc3Sc3cc4ccccc4nc32)cc1	103% (inactive)
CCN(CC)c1ccc(/C=C/C(=O)c2cccc(NS(C)(=O)=O)c2)cc1	27.8% (inactive)
CSc1nc(Nc2ccc(S(=O)(=O)Nc3ccon3)cc2)c(C#N)c(-c2ccc(Cl)cc2)n1	87.9% (inactive)
Cc1ccc(-c2cc(-c3ccccc3)n(-c3ccccc3)n2)cc1	106% (inactive)
O=C(Nc1ccc2c(c1)C(=O)c1ccccc1-2)c1ccccc1	67.2% (inactive)
O=C1Nc2ccc(Cl)cc2[C@@](C#CC2CC2)(C(F)(F)F)O1	82.9% (inactive)
O=C(c1ccc(Cl)cc1)c1ccc(Cl)cc1	113% (inactive)
O=[N+]([O-])c1cc([N+](=O)[O-])c(N2CCCC2)cc1NN=C(c1ccc(O)cc1)c1ccc(O)cc1	46.9% (inactive)
COc1ccc(-c2c3c(N)nc(-c4ccncc4)nc3nc3c2c(C)nn3-c2ccccc2)cc1	57.1% (inactive)
COC(=O)CC1=C(c2ccc([N+](=O)[O-])cc2)CCC1=O	89.6% (inactive)
O=C(O)CCNS(=O)(=O)c1ccc(-c2ccccc2)cc1	99.2% (inactive)

SMILES	growth
O=C(COc1cccc(/C=C2\Oc3ccc4ccccc4c3C2=O)c1)c1ccc([N+](=O)[O-])cc1	89.5% (inactive)
CC1(C)CC2(C)CC(=O)C1C(C(=O)O)C2C(=O)O (stereo not given)	110% (inactive)
NC(=NCCCCCCN=C(N)/N=C(\N)Nc1ccc(Cl)cc1)/N=C(\N)Nc1ccc(Cl)cc1	17.2% (inactive)
N#Cc1c(NC(=O)c2ccco2)[n+]([O-])c2ccccc2[n+]1[O-]	116% (inactive)
OC(c1ccccc1)C(NCc1ccccc1)c1ccccc1 (stereo not given)	108% (inactive)
Nc1nc(Nc2ccccc2SSc2ccccc2Nc2nc(N)nc(-c3cccc(Cl)c3)n2)nc(-c2cccc(Cl)c2)n1	69.8% (inactive)
Oc1ccc(/C=N/Nc2nc3ccccc3s2)c(O)c1	30.9% (inactive)
CCCCCCCC[Si](OCC)(OCC)OCC	107% (inactive)
O=C(COc1ccc(/C=C2\Cc3ccccc3C2=O)cc1)c1ccc(Cl)cc1	96.1% (inactive)
NC(=O)c1cc(Cl)ccc1NC(=O)c1ccccc1-c1ccccc1	27.9% (inactive)
O=C(Nc1ccc(Cl)cc1)Nc1ccccc1CNc1nc(Nc2ccc(OCCN3CCCC3)cc2)ncc1Cl	6.28% (active)
C[C@]12CCC(=O)C=C1CCC1C2[C@@H](O)C[C@@]2(C)C1CC[C@]2(O)C(=O)COC(=O)CCC(=O)O (stereo not given in full)	112% (inactive)
Cc1nn2c(/C=C3/C(=O)Nc4cc(Cl)ccc43)c(-c3ccccc3)nc2s1	37.8% (inactive)
CCOC(=O)c1sc(NC(=O)COc2cccc(/C=C3\Cc4ccc(Cl)cc4C3=O)c2)nc1C	97.4% (inactive)
CCCCCCCSc1ncnc2[nH]ncc12	60.8% (inactive)
CC(=O)Nc1cc(C(c2ccccc2)c2ccccc2)cc(C(c2ccccc2)c2ccccc2)c1C	50.5% (inactive)
O=C1OC(Oc2ccccc2)(c2ccccc2)c2ccccc21 (stereo not given)	99.7% (inactive)
O=C(Nc1ccccc1OC(=O)c1ccccc1)c1ccccc1	88.5% (inactive)
COc1cc(C2CC(c3ccc(C)cc3)=NN2C=O)ccc1OCCN(C)C (stereo not given)	76% (inactive)
Cc1[nH]cnc1/C=C1\SC(N2CCCCC2)=NC1=O	107% (inactive)

From PubChem BioAssay (NCI)
